Results as given in PubChem BioAssay AID504834 (National Center for Advancing Translational Sciences (NCATS), 2011).
Among all 320,000 compounds or so, about 22,000 (6.9%) were called active. Roughly 27% stayed inconclusive and do not appear here. Calls follow the shape of the dose curve; as a rule, active = well fitted inhibition curve with a large enough effect; inconclusive = small, poorly fitted or top-dose-only effect, or another doubt; inactive = no such curve, though single readings can be large or run the other way. What follows is part of a selection rich in actives, with near analogues and random picks from the rest. Where a call stands in place of a potency, no number is given.

Test: Primary qHTS for delayed death inhibitors of the malarial parasite plastid, 96 hour incubation
Details: P. falciparum luciferase reporter growth; series mostly up to 28.7 µM
Summary of the method: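 Erythrocytes infected with luciferase-expressing P. falciparum were dispensed at 2% hematocrit and 0.05% parasitemia (final), then incubated with compounds 96 hours at 37 C in 5% CO2. Luminescence after detection reagent addition reported growth.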
Potency is read from the fitted curve at half-maximal effect.

Question: With `Cc1cccc(C(C)C)c1NC(=O)COC(=O)C1CC(=O)N(Cc2ccccc2)C1` (stereo unspecified) as the molecule, how does the Potency read?
Answer: inactive

Question: With `Cc1ccc(S(=O)(=O)NCCCn2ccnc2)cc1C(=O)NC(C)C` as the molecule, how does the Potency read?
Answer: inactive

Question: With `COc1ccc(Cl)cc1NC(=O)CCN1CCOCC1` as the molecule, how does the Potency read?
Answer: inactive

Question: Which Potency does the source give for `CN(C)S(=O)(=O)c1cccc(-c2nn(-c3ccccc3)cc2/C=C2\SC(=S)N(CC(=O)O)C2=O)c1` here?
Answer: inactive

Question: With `CNC(=O)CSc1nnnn1-c1ccc(C)cc1C` as the molecule, how does the Potency read?
Answer: inactive

Question: Which Potency does the source give for `O=C(c1cc2ccccc2s1)N1CCN(c2ccccn2)CC1` here?
Answer: inactive

Question: For `Cc1ccc(-c2csc(NC(=O)c3cnccn3)n2)cc1C`, which Potency is on record?
Answer: inactive

Question: With `C[C@H](OC(=O)n1ccnc1)[C@@H]1O[C@@]2(C)CCC[C@@H]1O2` as the molecule, how does the Potency read?
Answer: inactive

Question: For `CC(=O)NCCC(=O)Nc1nc(-c2ccc3c(c2)OCCO3)cs1`, which Potency is on record?
Answer: inactive

Question: Which Potency does the source give for `O=C(CCNS(=O)(=O)c1ccc(Br)s1)NCc1ccccc1Cl` here?
Answer: inactive

Question: Which Potency does the source give for `COc1ccc(CS(=O)/C(Cl)=C(/Cl)C(=O)Nc2ccc(OC)nc2)cc1` (stereo unspecified) here?
Answer: 2.94 µM (active)

Question: For `Cn1ncc2c(N3CCCCC3)nc(NCCCO)nc21`, which Potency is on record?
Answer: inactive

Question: For `O=C(C1CCC1)N1CCN(c2ccccc2)CC1`, which Potency is on record?
Answer: inactive

Question: For `COc1ccc2[nH]c(C(=O)N3CCN(C)CC3)c(C)c2c1`, which Potency is on record?
Answer: inactive

Question: With `CC1(C(=O)OCC(=O)Nc2ncc(Cl)cc2Cl)CC1(Cl)Cl` (stereo unspecified) as the molecule, how does the Potency read?
Answer: inactive

Question: With `CCCc1nc2c(c(=O)c3ccccc3n2C)c(=O)n1-c1cc(C)cc(C)c1` as the molecule, how does the Potency read?
Answer: 5.86 µM (active)

Question: Which Potency does the source give for `Nc1cc(OC(=O)c2ccccc2Br)nn1S(=O)(=O)c1ccccc1` here?
Answer: inactive

Question: Which Potency does the source give for `Cc1nc(Cl)c2oc3ccccc3c2n1` here?
Answer: inactive

Question: Which Potency does the source give for `CCOC(=O)C1(S(=O)(=O)c2ccccc2)CCN(Cc2ccccc2)CC1` here?
Answer: inactive

Question: For `Nn1c(Cc2cccc3ccccc23)nnc1SCC(=O)N1CC(=O)Nc2ccccc21`, which Potency is on record?
Answer: inactive

Question: With `CCCOc1ccc(CN(CCO)CCO)cc1C(=O)OC` as the molecule, how does the Potency read?
Answer: 8.28 µM (active)

Question: With `CCOC(=O)C1=NN(c2ccc(Cl)cc2)/C(=C/C2=NCCc3cc(OC)c(OC)cc32)S1` as the molecule, how does the Potency read?
Answer: 4.15 µM (active)

Question: With `Cc1ccc2c(c1)C1CN(C)CCC1N2C(=O)c1ccccc1NS(=O)(=O)c1ccc(F)cc1C` (stereo unspecified) as the molecule, how does the Potency read?
Answer: 9.28 µM (active)

Question: With `COc1ccc(S(=O)(=O)n2nc(C)c(S(=O)(=O)N3CCOCC3)c2C)cc1` as the molecule, how does the Potency read?
Answer: inactive

Question: Which Potency does the source give for `CC1CCCN(CC(O)COCc2ccccc2)C1` (stereo unspecified) here?
Answer: inactive

Question: With `Cc1c(C(=O)OCC(=O)N2CCCC2=O)oc2ccccc12` as the molecule, how does the Potency read?
Answer: inactive

Question: For `CCCCOP(=O)(c1ccc(N(C)C)cc1)C(O)c1cc(OC)ccc1OC` (stereo unspecified), which Potency is on record?
Answer: inactive

Question: Which Potency does the source give for `Cn1c2ccccc2c2c(C(=O)N3CCN(c4ccc(F)cc4)CC3)cn(C3CCCC3)c(=O)c21` here?
Answer: inactive

Question: With `CC(=O)c1c(C)n(-c2ccc(N(C)C)cc2)c2ccc(OCC(N)=O)cc12` as the molecule, how does the Potency read?
Answer: 9.28 µM (active)

Question: For `CC(C)CC(=O)N1CCN(Cc2cccc(Cl)c2)CC1`, which Potency is on record?
Answer: inactive

Question: With `CCCCNC(=O)CCn1c(=O)c2ccccc2n(Cc2cc(C)ccc2C)c1=O` as the molecule, how does the Potency read?
Answer: inactive

Question: With `CCOc1cc(C)c(S(=O)(=O)NCc2ccccn2)cc1C` as the molecule, how does the Potency read?
Answer: inactive

Question: With `Cn1cccc1C(=O)N1CCc2ccccc2C1` as the molecule, how does the Potency read?
Answer: inactive

Question: Which Potency does the source give for `Cc1ccc2c(cnn2C(=O)CCC(=O)NC2CCCC2)c1` here?
Answer: inactive

Question: Which Potency does the source give for `COc1ccc(C2NC(=O)N(C)C(C)=C2[N+](=O)[O-])cc1` (stereo unspecified) here?
Answer: inactive

Question: For `Cn1c2ccccc2c2cc(/C=C(\NC(=O)c3ccccc3)C(=O)NCC(=O)O)ccc21`, which Potency is on record?
Answer: inactive

Question: Which Potency does the source give for `[2H]C(CCOS(N)(=O)=O)c1ccccc1` (stereo unspecified) here?
Answer: inactive

Question: For `O=C(COC(=O)CNS(=O)(=O)c1ccc(F)c(F)c1F)NC1CCCC1`, which Potency is on record?
Answer: inactive

Question: Which Potency does the source give for `CCn1c(SCc2ccccc2)nc2cc(OC)c(OC)cc2c1=O` here?
Answer: 2.94 µM (active)

Question: Which Potency does the source give for `O=S(=O)(NC1CC1)c1ccc(F)c(F)c1` here?
Answer: inactive

Question: With `CCCNC(=O)c1c(N)n(-c2ccc(S(N)(=O)=O)cc2)c2nc3ccccc3nc12` as the molecule, how does the Potency read?
Answer: inactive

Question: Which Potency does the source give for `CC(C)(C)c1cc[n+](-c2[nH]c(=O)sc2/C=N/N=C(\[O-])c2ccccc2)cc1` here?
Answer: inactive

Question: Which Potency does the source give for `CCCCn1c(N)c(N(CCOC)C(=O)c2cccc(S(=O)(=O)N3CCCCC3)c2)c(=O)[nH]c1=O` here?
Answer: inactive

Question: With `Cc1cc(NC(=O)Nc2c[nH]c(=O)[nH]c2=O)ccc1Br` as the molecule, how does the Potency read?
Answer: inactive

Question: For `COc1ccc(NS(=O)(=O)c2ccc(NC(=O)c3ccc(N(C)S(C)(=O)=O)cc3)cc2)cc1`, which Potency is on record?
Answer: inactive

Question: Which Potency does the source give for `Cc1ccc(S(=O)(=O)N(C)C)cc1NC(=O)C1Cc2ccccc2CN1C(=O)c1ccco1` (stereo unspecified) here?
Answer: inactive

Question: For `CCOC(=O)C1=NNC2(c3ccc(Cl)cc3)C(=O)N(c3cc(C)cc(C)c3)C(=O)C12` (stereo unspecified), which Potency is on record?
Answer: inactive

Question: For `CCN(CC)S(=O)(=O)c1ccc(NC(=O)c2cnc(C)cn2)cc1`, which Potency is on record?
Answer: inactive

Question: For `O=C(Nc1cccc(-n2cnnn2)c1)c1cccnc1`, which Potency is on record?
Answer: inactive

Question: With `Cc1cc(NC(=O)CSC2=NS(=O)(=O)c3cc(Cl)ccc3N2)no1` as the molecule, how does the Potency read?
Answer: inactive

Question: With `CSc1ccccc1OCc1cc(C(=O)N2C[C@H]3CC[C@H]2C3)no1` as the molecule, how does the Potency read?
Answer: inactive

Question: With `COc1ccc(NC(=O)NNC(=O)COc2cc(C)c(Cl)c(C)c2)c(OC)c1` as the molecule, how does the Potency read?
Answer: inactive

Question: With `CN(CCC1CCOCC1)Cc1cn[nH]c1-c1ccc(-c2ccccc2)cc1` as the molecule, how does the Potency read?
Answer: 13.1 µM (active)

Question: Which Potency does the source give for `CCn1nc(C(=O)Nc2ccc(N3CCOCC3)cc2)c2ccccc2c1=O` here?
Answer: inactive

Question: With `COCCN1C(=O)C(=O)/C(=C(/O)c2ccc(S(=O)(=O)N3CCCCC3)cc2)C1c1ccc(OC)c(OC)c1` (stereo unspecified) as the molecule, how does the Potency read?
Answer: 9.28 µM (active)

Question: For `COc1ccc([C@H]2CC(=O)C=C(/C=C/c3ccccc3)C2)cc1`, which Potency is on record?
Answer: inactive

Question: With `CCOC(=O)Cn1c(O)c(N=NC(=O)CNC(=O)Cc2ccccc2)c2ccccc21` as the molecule, how does the Potency read?
Answer: inactive

Question: For `COc1ccc(-n2nc(C(=O)Nc3cc(OC)c(OC)c(OC)c3)c3ccccc3c2=O)c(OC)c1`, which Potency is on record?
Answer: 8.28 µM (active)

Question: With `Cc1ccc(S(=O)(=O)n2nc(OC(=O)C(C)(C)C)cc2N)cc1` as the molecule, how does the Potency read?
Answer: inactive

Question: Which Potency does the source give for `CCN(c1ccccc1)S(=O)(=O)c1cc2c(cc1C)n(C)c(=O)c(=O)n2C` here?
Answer: inactive

Question: With `O=C(NCC(c1cccs1)N1CCOCC1)c1cc(Cl)ccc1[N+](=O)[O-]` (stereo unspecified) as the molecule, how does the Potency read?
Answer: inactive

Question: Which Potency does the source give for `COc1ccc2c(c1)OC(O)(C(F)(F)C(F)F)CC2=O` (stereo unspecified) here?
Answer: 0.828 µM (active)

Question: Which Potency does the source give for `CCCc1cc(=O)oc2c(C)c(O)c(CN3CCCCC3)cc12` here?
Answer: 2.08 µM (active)

Question: For `CCCOP(=O)(c1ccc(N(C)C)cc1)C(O)c1cc(OC)c(OC)c(OC)c1` (stereo unspecified), which Potency is on record?
Answer: 10.4 µM (active)

Question: With `COC(=O)c1ccc(COc2cc([N+](=O)[O-])cc3cccnc23)cc1` as the molecule, how does the Potency read?
Answer: inactive

Question: Which Potency does the source give for `CCOc1ccc(CNC(=O)C2CCCN(c3nnc(C)c4c(C)n(-c5ccccc5)nc34)C2)cc1` (stereo unspecified) here?
Answer: inactive
